Results: PubChem BioAssay (Tox21)
Values without a mark were called inactive. Activity calls are given as the source filed them. Calls follow the shape of the dose curve; as a rule, active = well fitted curve in the direction sought with a large enough effect in the repeat runs; inconclusive = weak or mixed curves; inactive = flat fitted curve, though single readings scatter.

Assay: qHTS assay to test for compound auto fluorescence at 535 nm (green) in HEK293 cells (AID 720680)
Conditions: green autofluorescence 485/535 nm; series mostly up to 91.3 µM; fluorescence, % of fluorescein: at the top concentration
Text: U.S. Tox21 Program National Center for Advancing Translational Sciences [NCATS] NIH Chemical Genomics Center [NCGC] U.S. Environmental Protection Agency [EPA] National Institutes of Environmental Health Sciences [NIEHS] National Toxicology Program [NTP] U.S. Food and Drug Administration [FDA] Tox21 Assay Overview: Compound auto fluorescence often interferes with screening of the compound library against various biological targets and signaling pathways. Some of these compounds may have fluorophoric properties. Such properties may interfere with the assay outputs resulting in false positives and/or negatives. To decrease such complications and ensure the compound activities are relevant in terms of biological response, the Tox21 10K compound library was screened for auto fluorescence. From the fluorophores used as reporter signals in our screening assays, the auto fluorescence equivalencies of compounds against three fluorophores have been evaluated: Triamterene, Fluorescein and Rose Bengal sodium for blue, green and red fluorescence, respectively. The fluorescence intensities were measured using Excitation/Emission wavelengths at 405/460nm, 485/535nm and 540/590nm for blue, green and red labels, respectively. This assay includes the green fluorescence data.
Tox21 Assay Protocol Summary: 2,000 HEK293 cells in 5 uL of culture medium containing 10% dialyzed FBS per well were dispensed into black wall/clear bottom 1536-well plates using a Multidrop Combi Dispenser (Thermo Scientific). The assay plates were incubated for 4-5 hr at 37C to allow cell attachment to the well bottom, followed by the transfer of 23 nL compound or DMSO vehicle by a pintool work station (Kalypsys, San Diego, CA). After the assay plates were incubated overnight at 37C and 5% CO2, fluorescence intensities in the assay plates were measured by an Envision (PerkinElmer, Shelton, CT) plate reader using three labels for measuring blue, green and red fluorescence at […] 460, 535 and 590nm respectively.
% is scaled to controls: 0 for no effect and ±100 for the full control effect.

Row | Structure (SMILES) | fluorescence, % of fluorescein | outcome
1 | CC1=CC(=O)CC(C)(C)C1(O)/C=C/C(C)=C\C(=O)O (stereo not given) | 0.112% | 
2 | CCOC(=O)c1ccccc1C | -0.0173% | 
3 | CCCCCCCCCCCC[N+](C)(C)CCCS(=O)(=O)[O-] | 0.0083% [at 95.7 µM] | 
4 | CC(Cl)C(Cl)Cl (stereo not given) | 0.0406% | 
5 | COc1cc2[nH]c(=O)[nH]c(=O)c2cc1OC | 0.0875% [at 18.6 µM] | 
6 | CC(=O)CC(c1ccc([N+](=O)[O-])cc1)c1c(O)c2ccccc2oc1=O (stereo not given) | 0.0049% [at 18.6 µM] | 
7 | CCCCN(CCCC)C(=S)SSC(=S)N(CCCC)CCCC | 0.0011% | 
8 | C=CC(C)(O)CCCC(C)CCCC(C)CCCC(C)C (stereo not given) | -0.0967% | 
9 | CC(C)(CCl)c1ccccc1 | 0.0673% | 
10 | CCC(C)=O | -0.009% | 
11 | CNC(=S)NC | -0.0025% | 
12 | O=C(O)c1cccnc1C(=O)O | 0.0174% | 
13 | C[C@@H]1C[C@H]2[C@@H]3CCC4=CC(=O)C=C[C@]4(C)[C@@]3(F)[C@@H](O)C[C@]2(C)[C@@]1(O)C(=O)CO | 0.0857% [at 95.7 µM] | 
14 | O=C(O)c1cccc(O)c1 | 0.0521% | 
15 | C/C=C/C=C/CCCCCCCO | 0.0985% | 
16 | CN1CCN(CCCN2c3ccccc3Sc3ccc(S(=O)(=O)N(C)C)cc32)CC1 | 0.046% [at 18.6 µM] | 
17 | CC(C)(C)C(=O)O | 0.0296% | 
18 | CCCCCCCCCCOS(=O)(=O)O | 0.0161% | 
19 | COC(=O)[C@@H]1CC2=CC(=O)CC[C@]2(C)[C@@]23O[C@@H]2C[C@@]2(C)[C@@H](CC[C@@]24CCC(=O)O4)[C@H]13 | 0.026% [at 46 µM] | 
20 | CCCCC(CC)COC(=O)COc1ccc(Cl)cc1C (stereo not given) | 0.2% | 

Row | Structure (SMILES) | fluorescence, % of fluorescein | outcome
21 | CC(=O)[C@H]1CC[C@H]2[C@@H]3C[C@H](C)C4=CC(=O)CC[C@]4(C)[C@H]3[C@@H](O)C[C@]12C | 0.123% [at 18.6 µM] | 
22 | COc1cc2c(cc1OC)-c1cc(=Nc3c(C)cc(C)cc3C)n(C)c(=O)n1CC2 | -0.0717% [at 46 µM] | 
23 | C=CCOC(=O)/C=C\C(=O)OCC=C | 0.0544% [at 95.7 µM] | 
24 | CO/N=C1\CN(c2nc3c(cc2F)c(=O)c(C(=O)O)cn3C2CC2)CC1CN (stereo not given) | 0.118% [at 46 µM] | 
25 | CCCCC(CC)C(=O)OCCOCCOCCOCCOC(=O)C(CC)CCCC (stereo not given) | 0.0314% | 
26 | Cc1ccccc1N1C(=O)c2cc(S(N)(=O)=O)c(Cl)cc2NC1C (stereo not given) |  | inactive
27 | CC1=C(C=O)C(C)(C)CCC1 | -0.0091% | 
28 | CC(=O)OCC(=O)[C@H]1CC[C@H]2[C@@H]3CCC4=CC(=O)CC[C@]4(C)[C@H]3CC[C@]12C | 0.0227% [at 46 µM] | 
29 | NC(=O)N(O)[C@@H]1C=C[C@H](Oc2cccc(Oc3ccc(F)cc3)c2)C1 | 0.255% | 
30 | CC(=O)Nc1ccc(N)cc1 | -0.0631% [at 95.7 µM] | 
31 | CO[Si](C)(OC)OC | -0.111% | 
32 | CC(C)(C)CC(C)(C)c1ccc(OCCO)cc1 |  | inactive
33 | Nc1ccc(C(=O)OCCCOC(=O)c2ccc(N)cc2)cc1 | -0.0047% | 
34 | O=C(Nc1ccc([N+](=O)[O-])cc1)Nc1ccc([N+](=O)[O-])cc1 | -0.0171% [at 46 µM] | 
35 | CC(=O)Oc1ccc(C(=C2CCCCC2)c2ccc(OC(C)=O)cc2)cc1 | -0.0107% [at 46 µM] | 
36 | C=CC(C)(C)CC(=O)OC | 0.0121% | 
37 | CC1CN(c2cc3c(cc2F)c(=O)c(C(=O)O)cn3-c2ccc(F)cc2F)CCN1 (stereo not given) | 0.151% [at 46 µM] | 
38 | C/C=C(\C)C(=O)OCCC(C)CCC=C(C)C (stereo not given) | 0.0804% | 
39 | CC(C)OCC1CO1 (stereo not given) | -0.0335% | 
40 | CCc1c2c(nc3ccc(OC(=O)N4CCC(N5CCCCC5)CC4)cc13)-c1cc3c(c(=O)n1C2)COC(=O)[C@]3(O)CC | -0.0183% [at 46 µM] | 
